# Data: PubChem BioAssay (NCI)
# “And” between values parts separate entries of the source, which are not always exact repeats. Equal values may be shown once. The panel holds about 83,000 compounds, 20% with a hit somewhere; the sample as a whole holds those more often.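 Cells were grown in 96-well plates and exposed to the test compound at a single concentration for 48 hours; results are reported as percent growth, with values below 10 considered active.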 Values without a mark were called inactive. The source made the active and inactive calls.
# Columns and labels:
# Experiment in all cases: NCI-60 one-dose screen, 48 h (100 = growth as untreated, 0 = no growth, -100 = all killed)
# [1] = test system: HCT-15 colon
# [2] = test system: HT29 colon
# [3] = test system: SNB-75 CNS
# [4] = test system: SNB-19 CNS
# [5] = test system: U251 CNS
# [6] = test system: PC-3 prostate
# [7] = test system: SK-MEL-5 melanoma; conditions: 10 µM unless noted
# [8] = test system: UACC-62 melanoma
# [9] = test system: LOX IMVI melanoma
# [10] = test system: SK-MEL-28 melanoma
# [11] = test system: SK-MEL-2 melanoma; conditions: 10 µM unless noted
# [12] = test system: EKVX NSCLC
# [13] = test system: SN12C renal
# [14] = test system: UO-31 renal
# [15] = test system: TK-10 renal
# [16] = test system: ACHN renal
# [17] = test system: CAKI-1 renal
# [18] = test system: A498 renal
# [19] = test system: CCRF-CEM leukemia
# [20] = test system: MOLT-4 leukemia; conditions: 10 µM unless noted
smiles,measurement,setting,value
CC(C)C(=O)Nc1ccc([N+](=O)[O-])c(C(F)(F)F)c1,growth,[1]; 10 µM unless noted,94% and 100%
same,growth,[2]; 10 µM unless noted,106% and 115%
same,growth,[3]; 10 µM unless noted,113% and 92%
same,growth,[4]; 10 µM unless noted,96.8% and 102%
same,growth,[5]; 10 µM unless noted,98.3% and 96.7%
same,growth,[6]; 10 µM unless noted,69.5% and 100%
same,growth,[7],85.2% and 98.4%
same,growth,[8]; 10 µM unless noted,74.9% and 80%
same,growth,[9]; 10 µM unless noted,90% and 93.2%
same,growth,[10]; 10 µM unless noted,102% and 107%
same,growth,[11],111% and 28.9%
same,growth,[12]; 10 µM unless noted,51.4% and 86.1%
same,growth,[13]; 10 µM unless noted,65.3% and 88%
same,growth,[14]; 10 µM unless noted,76.1% and 71.9%
same,growth,[15]; 10 µM unless noted,94.5% and 111%
same,growth,[16]; 10 µM unless noted,98.4%
same,growth,[17]; 10 µM unless noted,69.2% and 100%
same,growth,[18]; 10 µM unless noted,84.4% and 96%
same,growth,[19]; 10 µM unless noted,75.4% and 109%
same,growth,[20],76.8% and 97.8%
CC(C)(C)c1cc(NC(=O)Cc2ccc(-c3cnc4cc(-c5cnn(CCN6CCOCC6)c5)ccc4n3)cc2)no1,growth,[1]; 10 µM,9.24% (active)
same,growth,[1]; 30 µM,7.76% (active)
same,growth,[2]; 10 µM,25.9%
same,growth,[2]; 30 µM,31.2%
same,growth,[3]; 10 µM,-0.488% (active)
same,growth,[3]; 30 µM,-1.06% (active)
same,growth,[4]; 10 µM,42.4%
same,growth,[4]; 30 µM,44%
same,growth,[5]; 10 µM,22.1%
same,growth,[5]; 30 µM,33.4%
same,growth,[6]; 10 µM,24.7%
same,growth,[6]; 30 µM,23.9%
same,growth,[7],9.52% (active)
same,growth,[8]; 10 µM,16.3%
same,growth,[8]; 30 µM,19.6%
same,growth,[9]; 10 µM,17.7%
same,growth,[9]; 30 µM,8.41% (active)
same,growth,[10]; 10 µM,29.4%
same,growth,[10]; 30 µM,30.3%
same,growth,[12]; 10 µM,26.9%
same,growth,[12]; 30 µM,19.1%
same,growth,[13]; 10 µM,7.01% (active)
same,growth,[13]; 30 µM,6.88% (active)
same,growth,[14]; 10 µM,1.27% (active)
same,growth,[14]; 30 µM,3.63% (active)
same,growth,[15]; 10 µM,34.9%
same,growth,[15]; 30 µM,40.8%
same,growth,[16]; 10 µM,5.88% (active)
same,growth,[16]; 30 µM,8.72% (active)
same,growth,[17]; 10 µM,1.21% (active)
same,growth,[17]; 30 µM,3.67% (active)
same,growth,[18]; 10 µM,-26.9% (active)
same,growth,[18]; 30 µM,-14.9% (active)
same,growth,[19]; 10 µM,15.5%
same,growth,[19]; 30 µM,10.4%
CC(C(=O)O)n1cc(C#N)c(=O)[nH]c1=O (stereo not given),growth,[1]; 10 µM unless noted,104% and 102%
same,growth,[2]; 10 µM unless noted,110% and 104%
same,growth,[3]; 10 µM unless noted,83.7% and 76.9%
same,growth,[4]; 10 µM unless noted,107% and 101%
same,growth,[5]; 10 µM unless noted,111% and 107%
same,growth,[6]; 10 µM unless noted,95.3%
same,growth,[7],105% and 102%
same,growth,[8]; 10 µM unless noted,103% and 99.7%
same,growth,[9]; 10 µM unless noted,110% and 98.6%
same,growth,[10]; 10 µM unless noted,110%
same,growth,[11],120% and 102%
same,growth,[12]; 10 µM unless noted,95.6% and 110%
same,growth,[13]; 10 µM unless noted,98.6% and 96.1%
same,growth,[14]; 10 µM unless noted,81.3% and 82.4%
same,growth,[15]; 10 µM unless noted,112% and 110%
same,growth,[16]; 10 µM unless noted,100% and 96.5%
same,growth,[17]; 10 µM unless noted,86.5% and 93.1%
same,growth,[18]; 10 µM unless noted,107%
same,growth,[19]; 10 µM unless noted,91.6% and 103%
same,growth,[20],90% and 107%
O=S1(=O)CC(Br)C(Br)C1 (stereo not given),growth,[1]; 10 µM unless noted,49.1% and 61.1%
same,growth,[2]; 10 µM unless noted,27.7% and 79%
same,growth,[3]; 10 µM unless noted,100% and 88.8%
same,growth,[4]; 10 µM unless noted,98.7% and 97.2%
same,growth,[5]; 10 µM unless noted,98% and 97%
same,growth,[6]; 10 µM unless noted,86.3% and 92.6%
same,growth,[7],93.2% and 99.2%
same,growth,[8]; 10 µM unless noted,86.5% and 93.4%
same,growth,[9]; 10 µM unless noted,81.3% and 38.4%
same,growth,[10]; 10 µM unless noted,80.8% and 106%
same,growth,[11],82.4% and 83.3%
same,growth,[12]; 10 µM unless noted,93.9%
same,growth,[13]; 10 µM unless noted,93.2% and 88.3%
same,growth,[14]; 10 µM unless noted,64.9% and 77%
same,growth,[15]; 10 µM unless noted,40% and 63.8%
same,growth,[16]; 10 µM unless noted,42.2% and 69.8%
same,growth,[17]; 10 µM unless noted,45.1% and 65.5%
same,growth,[18]; 10 µM unless noted,112%
same,growth,[19]; 10 µM unless noted,33.7%
same,growth,[20],61.3% and 68.6%
